In the supplement of paper PMC6555819:

Tested on: PXR homodimer (NR concentration 270 nM)
Assay: PBM binding z-score (relative to random genomic background probes); higher = stronger binding; sequences stand for … in GC…GCGATTGACAGCGTAGAATGAAGG
Procedure, shortened: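 Ligand-free nuclear receptor dimers were bound for 1 h to custom Agilent 4×180K protein-binding microarrays. Detection used antibodies against each partner (one per run). Binding z-scores rest on regression-normalized fluorescence, with random background probes as the reference.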

Sequence | PBM binding z-score
CCTTCCGGGTCACGAGGTTATAGCACGACGAGCG | 0.436
TCTGCTAAGTCAACGATGGTCAGCTAATCTGCTA | -1.18
TGAATGAGGTTATAAGATCAGAGAACGTTGCAAA | -0.71
CCTGCTAGGTCAATGCTCAGCTAAAGCAGCTCGC | -0.943
TCATATAGGTAATACAGGTGAAAGTCGGCATCTA | 0.728
CCGACTGGGGCAAAGGTTACCCTACTCAGTACGA | -0.0869
AATACAGGGTCATCGTAGGCCAGAATACGCACAG | 0.787
TCTCGGAGGACGCGAAAGGTCAGAGCTCGACATC | 0.0066
TCTGCTAGGGCAACGATGGTCAGCTAATCTGCTA | -0.975
CCTTACGGGTCACTCCAGGTTATAGCTTCGGAGT | 0.446
TCTAGCAGGCCAGAGTGTCACTCAAGAGGTACGG | -0.833
CCTTACGGGTCACTGACAGGTTACAGCATTTGGA | 0.0317
ATATGTAGGTTAGCTGGGGTCAGTCAGACTAGGC | 1.14
CCTACTGGGCCTAAAAGGTCATTGATGCCGATAA | 2.21
CCTAGTTGGTCAAGGTTACACACGCTATAGGTAC | 1.09
ATCGAAAGGTCGACGAGGTGAGTTTACACCGTTT | 0.675
TCGCCTAGGTCATTGGGCCAGTATAGTACGCATC | 0.00603
CCTTACGGGTCAAGGTTAGAGCACGGGTGGTACG | -0.133
TAGCCTAGGTCAATCAGGGGCCAGTATAGAAAGC | -0.411
TCCTATAGGTAAAAGGTGAAAGTCGGTGTGGTAA | 0.259

Sequence | PBM binding z-score
ATATGGAGGTTACATCCGGGTCATTCAGGCTATG | 2.76
TATACAGGGTCAAATGCCAGAGTACGAATGTCGA | 1.12
TGAATGAGGTTAAAAGATCAGGGAACGTTGCAAA | 0.0168
TCTATTGGTTGATTAGGGCAACCGAAACAGCGGA | 0.277
CCTTACGGGTCATGGTTATAGCACGGGTGGTACG | 0.0669
CCTAGTTGGTCAGGAGTTCACACACCGGATATGA | 3.68
AATACAGGGTCTCTAGGCCAGAGTAGGTACGAAT | -0.459
ACTAGCAGGCCTAGGGTCACTCAAGATTAGTCCG | 0.0787
TCTATTAGTTGATTAGGGCCACCGAAACAGCGGA | 0.469
ACTAGTTGGTCAGGTGAGGTCACACACAATTCGG | 2.28
ATACCAAGGTGATCGTGAGGTAGTTGATACTAAC | 0.172
CCTAGTTGGTCAAGGTCAAACACGCTATAGGTAC | 3.25
TAGCCTAGGTCAGATCGGGCTAGTATACGCTATA | -0.428
TAGCCTAGGTGATTCAGGGGCCAGTATAGAAAGC | -0.446
TCATATAGGTAACTGCTAGGTGAAAGTCCGATCT | 0.184
TCAGACAGGTTAAGGTAACTCAGGTACGCAGTCG | 0.461
TCTCGGAGGACACGAAAGTCAGAGCTTTCCAGAG | -0.694
AATCCAGGGTCACTAGGCCAGAGTAGGTACGAAT | 0.164
CGAACGAGCGCATGAGTTGATAGCAAATGCCGAT | -0.275
GTACAAAGGTGAATAGGTCGTTGATGAGTAGGCG | 0.501
